# Reference: the supplement of paper PMC6555819
# Legend:
# Assay in all cases: PBM binding z-score (relative to random genomic background probes); higher = stronger binding; sequences stand for … in GC…GCGATTGACAGCGTAGAATGAAGG
# [1] = test system: FXR:RXRa (NR concentration 270 nM, RXRa partner concentration 90 nM)
# Method in brief: (§1)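 Binding z-scores take random background probes as their reference. They come from custom Agilent 4×180K protein-binding microarrays incubated 1 h with ligand-free nuclear receptor dimers, with antibodies against each partner (one per run) detecting binding. Scanned fluorescence was regression-normalized.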
# [2] = test system: LXRa:RXRa (NR concentration 270 nM, RXRa partner concentration 90 nM)
# Method in brief: as §1
# [3] = test system: LXRa homodimer (NR concentration 270 nM)
# Method in brief: as §1
# [4] = test system: LXRb:RXRa (NR concentration 270 nM, RXRa partner concentration 90 nM)
# Method in brief: as §1
# [5] = test system: LXRb homodimer (NR concentration 270 nM)
# Method in brief: as §1
# [6] = test system: PPARa:RXRa (NR concentration 270 nM, RXRa partner concentration 90 nM)
# Method in brief: as §1
# [7] = test system: PPARg:RXRa (NR concentration 180 nM, RXRa partner concentration 90 nM)
# Method in brief: as §1
# [8] = test system: PPARg:RXRa 270nM:90nM, anti-RXR (NR concentration 270 nM, RXRa partner concentration 90 nM)
# Method in brief: as §1
# [9] = test system: PPARg:RXRa 30nM:10nM, anti-RXR (NR concentration 30 nM, RXRa partner concentration 10 nM)
# Method in brief: as §1
# [10] = test system: PPARg:RXRa 90nM:30nM, anti-RXR (NR concentration 90 nM, RXRa partner concentration 30 nM)
# Method in brief: as §1
Sequence,PBM binding z-score [1],PBM binding z-score [2],PBM binding z-score [3],PBM binding z-score [4],PBM binding z-score [5],PBM binding z-score [6],PBM binding z-score [7],PBM binding z-score [8],PBM binding z-score [9],PBM binding z-score [10]
CATACAGGCTCAGCTAGGCCAGAGTAGGGACGGC,-0.48,-0.677,-0.674,-1.16,-0.846,-0.795,0.181,-0.549,-0.529,-0.694
CCTACTGGGCGAAAAAGGTCATTGATGCCGATAA,3.16,3.79,2.59,3.91,-0.182,4.45,1.67,3.1,0.977,1.93
AGCGAAAGGTCGACGAGGTGAGTATACACCGTTT,4.18,2.97,-0.376,2.37,-0.286,4.3,3.21,3.62,0.842,2.31
CCTAGGAGGCCAATCTGGGTCACTCAAGGCTTGA,1.29,2.42,-0.439,1.35,-1.2,3.35,2.59,2.49,0.067,1.85
CGTCAAAGTTCAAGGAAACGTAACAGAAAGCAGC,5.45,5.15,1.92,2.97,0.958,4.11,3.58,4.4,1.69,3.29
AATAGCAGGCCAAGGGTCACTCAAGATTAGTCCG,2.6,3.25,0.455,2.65,-0.0727,4.75,8.33,7.83,6.83,8.23
GATACAGGGTCAGCTAGAGGCCAGAATATGGAAA,4.72,2.63,-0.176,2.61,-0.466,4.48,3.78,3.14,1.04,2.25
AGAATGAGGTTATTAAGATCAGGGAGTTGCGGTC,1.77,1.34,0.175,1.29,0.183,2.49,1.37,2.07,0.61,1.5
CAGCCTAGGTCAGGGCCAGTATCGGAGGAACGTT,1.55,0.907,-0.258,0.354,-1.03,1.91,0.418,0.759,-0.713,0.129
ATATGTAGGTTAACGGGTCATTCAGTTTGCGCAT,2.83,3.03,1.03,3.05,0.599,5.14,7.84,6.45,4.4,6.25
AATACAGGCTCATCGTAGGCCAGAGTACGCACAG,-0.253,-0.407,-0.211,-0.712,-0.726,-0.569,0.784,-0.256,-0.133,-0.254
TCAGACAGGTGAAGGGAACTCAGGTACGCAGTCG,0.945,0.772,0.0804,0.859,0.193,1.25,0.602,2.23,3.93,2.93
CTCGAAACGTCGTGCTCAGGTGAGTATACCAAAC,-0.453,-0.656,-0.383,-0.688,-0.52,-0.553,-0.362,-0.781,-0.655,-0.34
AATACAGGGTCAATAGGCCAGAGTAGGTACGAAT,6.54,5.03,0.816,3.72,0.669,5.72,6.47,5.46,2.53,4.61
ATATGTAGGGTAGCTGGGGTCATTCAGACTAGGC,3.69,4.07,2.16,4.42,1.68,5.28,5.01,4.85,2.14,3.95
TTACCAAGGTGAAAGGTCGTTTATGCACGCCTTG,3.55,3.3,0.773,3.33,0.0475,5.2,8.69,7.73,6.93,8.46
ACAGACTGGTGAGTGAAGGTAACTCAGCTGGACG,-0.31,-0.557,-0.264,-0.755,-0.871,-0.552,0.259,-0.5,-0.557,-0.438
TCATATAGGTAAAAGGTGAAAGGCGGTGTGGTAA,1.86,1.88,0.349,1.9,0.306,5.25,9.05,8.31,8.92,9.94
TGAATGAGGTTAAAGATCAGGGAACGTGGCGTCG,3.08,2.42,-0.304,1.71,0.375,4.63,5.54,6.57,4.6,6.57

Sequence,PBM binding z-score [1],PBM binding z-score [2],PBM binding z-score [3],PBM binding z-score [4],PBM binding z-score [5],PBM binding z-score [6],PBM binding z-score [7],PBM binding z-score [8],PBM binding z-score [9],PBM binding z-score [10]
GCTCGGAGGACAAGGTCATAGCTTTGTCCGTAGA,4.1,3.71,0.47,2.77,-0.053,4.08,2.43,3.37,0.472,2.08
TATAGAGGGTCAAAGGCCAGAGTACGAATGTCGA,6.65,4.84,0.902,3.76,1.49,5.82,8.05,6.87,5.22,7.09
CCTTACGGGTTAAGGTTATAGCACGGGTGGTACG,1.55,1.38,-0.0602,1.09,-0.11,2.09,1.12,1.61,0.309,1.09
AACTCTAGGTAACAAGTTCAGTGAAAGAGAGGAC,0.335,0.477,0.364,0.379,-0.166,1.58,1.32,1.72,0.492,1.31
CCTGCTAGGCCATGGTCAGCTAATCTACAGTATG,-0.543,-0.565,-0.936,-0.753,-0.769,-0.617,0.069,-0.552,-0.451,-0.579
CCTTACGGGTCAAGGTTATAGAACGGGTGGTACG,5.4,3.68,0.401,3,-0.0236,5.1,4.04,4.67,1.87,3.53
CGTCCAATGTCAATGCTAGGTCAGTGAAAGCATT,0.511,0.781,0.797,0.644,-0.123,1.01,-0.028,0.117,-0.386,0.0802
ATCTCTAGGTAACCAAGTTCAGTGATTGCCGAAC,0.358,0.717,0.794,0.577,0.713,1,0.254,0.803,0.204,0.579
TTACCAATGTGAAGGTCGTTGATCCCTCTGTAGA,1.87,2.22,0.434,1.74,0.0606,1.3,-0.039,1.1,1.12,0.829
GCAGACAGGTGATACGCAGGTAACTCAGGGTGGC,-0.378,-0.342,-0.563,-0.687,-1.16,-0.129,0.508,-0.512,-0.33,-0.762
AATACAGGGTCACTAGGCCAGAGTTGGTACGAAT,6.05,4.87,0.807,3.75,0.616,5.99,8.38,6.63,3.71,5.85
TCTAGCAGGCCAGAGGGTGACTCAAGAGGTACGG,-0.401,0.0114,-0.795,-0.373,-1.42,0.54,1.05,2.1,1.99,2.19
AGAATAAGGTTACCAAAGATCAGGGAAACGCTTG,1.76,5.91,0.165,2.57,-0.0188,2.93,1.84,2.41,0.732,1.67
ATCTCTAGGTAAAAGTTCAATGAATCCCGAGGAT,1.81,2.65,2.7,2.03,1.14,4.88,8.83,8.49,8.81,9.69
ATATGTTGGTTAGCTGGGGTCATTCAGACTAGGC,3.89,4.15,2.39,4.32,1.69,4.26,1.3,2.46,0.784,1.8
CCTGCTAGGTCAATGGTCAGCTATAGCAGCTCGC,2.7,2.23,0.0531,1.44,0.0202,3.06,4.45,4.91,2.6,4.71
GCTTACTGGTCAAAGGTTATAGCATGAATAGAAT,2.63,2.93,0.195,2.9,-0.146,4.95,8.22,7.6,6.04,7.95
CGAACTAGGTCAAGCACAGTGAATCTCCGCACGC,4.1,2.35,0.195,1.67,-0.136,4.74,7.62,6.72,4.49,6.09
